Screens (PubChem BioAssay)
CYP2C19 inhib = blockers of cytochrome P450 2C19 activity – biochemical, luminescence, ADME assay, primary screen; P33261; CYP2C19 Supersomes, luciferin-H EGE luminescence, 30 min; inhibition, % at 5 µM; 96,000 tested, 21% active;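 active = CYP2C19 inhibition above a set limit at 5 µM in the primary screen, cut at about 50% in these data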
Target sequence (P33261 whole entry, looked up): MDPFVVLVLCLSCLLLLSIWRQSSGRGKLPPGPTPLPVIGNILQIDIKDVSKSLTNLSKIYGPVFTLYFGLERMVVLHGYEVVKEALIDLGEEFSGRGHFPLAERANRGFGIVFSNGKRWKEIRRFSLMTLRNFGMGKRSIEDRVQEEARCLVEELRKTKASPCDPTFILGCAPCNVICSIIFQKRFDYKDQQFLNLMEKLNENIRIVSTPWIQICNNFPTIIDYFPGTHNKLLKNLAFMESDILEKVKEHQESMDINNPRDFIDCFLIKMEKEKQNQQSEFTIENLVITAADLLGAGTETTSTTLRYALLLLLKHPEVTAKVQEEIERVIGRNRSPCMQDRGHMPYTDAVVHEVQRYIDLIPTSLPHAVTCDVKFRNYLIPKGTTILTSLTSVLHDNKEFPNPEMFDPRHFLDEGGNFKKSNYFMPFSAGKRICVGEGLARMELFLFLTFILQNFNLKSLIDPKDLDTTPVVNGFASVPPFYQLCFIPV
CYP2C9 inh = blockers of cytochrome P450 2C9 activity – biochemical, luminescence, ADME assay, primary screen | P11712 | CYP2C9 Supersomes, luciferin-H conversion | inhibition, % at 5 µM | 96,000 tested, 20% active | AID 777, 2007;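 active = blocking of liver enzyme CYP2C9 beyond about 50% at 5 µM, limit read from the data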
Cav32 inh = Cav3.2 calcium influx blockers – cell-based, Fluo-4 calcium fluorescence, FDSS, MLSMR library, primary screen; Cav3.2-expressing cells; active compounds read low; B-score at 10 µM; 100,000 tested, 4% active; AID 449739, 2010;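 active = single-dose well whose peak fluorescence ratio is a statistical outlier from its plate by either plate-standardised score or position-corrected B-score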
CYP2C9 activ = human CYP2C9 activators, primary screen, biochemical, luminescence; Cytochrome P450 2C9 (Homo sapiens), P11712; recombinant CYP2C9, luciferin-H conversion; active compounds read high; factor 1 = untreated enzyme, 0 = blocked; activation factor at 5 µM; 96,000 tested, 1.4% active; AID 1024, 2008;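 active = activation factor of 2 or more for CYP2C9 at a 5 µM dose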
CYP2C19 act = human CYP2C19 activators, primary screen, biochemical, luminescence; AID 1025, 2008; recombinant CYP2C19, luciferin-H EGE luminescence; active compounds read high; 0 = fully inhibited enzyme, 1 = untreated enzyme; activation factor at 5 µM; 96,000 tested, under 10 active;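 active = activation factor of at least 2 at 5 µM in the primary screen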
Numbers stand for hits; - = inactive; . = no result given. Only some compounds are listed: those with a hit (about 27% of all), similar ones and a draw of the others.

SMILES | CYP2C19 inhib | CYP2C9 inh | Cav32 inh | CYP2C9 activ | CYP2C19 act
O=C(NC1CCCCC1)c1ccc(CNc2ccccc2)o1 | 62.0 | 58.1 | - | - | -
CC(C)OC(=O)CSc1nnnn1-c1ccc2c(c1)OCCO2 | 74.6 | - | - | - | -
CCOC(=O)c1cc2c(=O)n3cccc(C)c3nc2n(Cc2ccccc2Cl)c1=N | - | - | . | - | -
CC(C/C=N/NC(=O)COc1cc(Cl)ccc1Cl)c1ccccc1 (stereo not given) | 70 | - | - | - | -
CCN(CC)CCn1nc(C)nc1-c1ccccc1O | 88 | - | - | - | -
Cc1ccc(NC(=O)CCC(=O)NNC(=O)Cc2ccccc2)cc1C | - | - | . | - | -
Cc1cc(SCC(=O)NC(=O)NCc2ccco2)nc2c(C)cccc12 | - | - | - | - | -
O=C(COC(=O)CCNS(=O)(=O)c1ccc(Cl)cc1)NCc1ccco1 | - | - | - | - | -
Cc1cc(Oc2ccccc2)nc(OCC#N)n1 | - | - | - | - | -
COc1ccc(NS(=O)(=O)c2cc(C(=O)O)ccc2C)cc1 | - | - | - | - | -
COc1ccc2cc(C(=O)c3ccccc3)c(=O)oc2c1 | 92 | - | - | - | -
COc1ccc(C(CNC(=O)c2cccc(Br)c2)N2CCCC2)cc1 (stereo not given) | - | - | . | - | -
CC(C)NC(=O)c1ccccc1NC(=O)C1CCCO1 (stereo not given) | - | - | - | - | -
CCSc1nc(C2CC2)cc(-c2ccco2)c1C#N | - | - | - | - | -
Cc1ccc(S(=O)(=O)NCc2ccc(C(=O)NCCCN3CCN(C)CC3)cc2)cc1 | - | - | - | - | -
CN1CCN(c2oc(COc3ccc(-c4ccccc4)cc3)nc2C#N)CC1 | 55 | - | - | - | -
CCOC(=O)C1CCN(c2nc3cc(OC)ccc3cc2C#N)CC1 | 96 | 96 | - | - | -
Cc1c(C(=O)O)sc(=S)n1-c1ccccc1 | - | - | - | - | -
Cc1ccc(C)c(NC(=O)c2nc(-c3ccccc3)n(-c3ccccc3)n2)c1 | 79 | 71 | -5.8 | - | -
COC(=O)c1ccc(CSc2nnc(CNC(=O)c3ccccc3F)o2)o1 | - | - | - | - | -
Cc1ccc(-n2nnc3c(=O)n(Cc4ccccc4C)cnc32)cc1 | - | - | - | - | -
O=S(=O)(c1ccc(OCC(O)CN2CCN(c3ccccc3O)CC2)cc1)N1CCOCC1 (stereo not given) | - | 53.8 | - | - | -
O=[N+]([O-])c1ccccc1S(=O)(=O)NCCC1=CCCCC1 | - | - | . | - | -
CCOC(=O)C1CCCN(C(=O)c2cc3nc(-c4ccc5c(c4)OCO5)cc(C(F)(F)F)n3n2)C1 (stereo not given) | - | 56 | - | - | -
CCOc1ccccc1-c1nnc(SCC(=O)NC2CC3CCC2C3)n1CC (stereo not given) | 77 | - | - | - | -
SMILES | CYP2C19 inhib | CYP2C9 inh | Cav32 inh | CYP2C9 activ | CYP2C19 act
Cc1cccc(OCCn2c(=O)sc3ccccc32)c1 | . | . | - | . | .
CCC(C)Oc1cccc(OCCCCN2C(=O)NC(C)(C)C2=O)c1 (stereo not given) | 72.4 | 59.2 | - | - | -
COc1ccc(NC(=O)c2oc3ccccc3c2NC(=O)c2ccco2)cc1 | 60 | - | - | - | -
Cc1ccccc1N(CC(=O)NCCSC1CCCCC1)S(=O)(=O)c1ccccc1 | - | 58 | -6 | - | -
Cc1noc(C)c1S(=O)(=O)N1CCCC(C(=O)NCCc2ccc(Cl)cc2)C1 (stereo not given) | 69.4 | - | - | - | -
CC(=O)N1c2ccccc2N(Cc2ccc(C)cc2C)C(=O)C1(C)C | 95 | 81 | -8.3 | - | -
COc1ccc(NC(=O)C2CCCCN2CC(=O)OCc2ccccc2)cc1OC (stereo not given) | 66.6 | 62.5 | - | - | -
Cc1ccc(N2CCN(c3ccc(C)cc3)C2c2ccncc2)cc1 | 88 | 71 | - | - | -
O=C(NCc1ccccc1)C1=C[C@@H](c2coc3ccccc3c2=O)C[C@@H](OCc2ccc(CO)cc2)O1 | . | . | - | . | .
NC(=O)COc1ccc(C2c3c(oc4ccccc4c3=O)C(=O)N2CC2CCCO2)cc1 (stereo not given) | - | - | - | - | -
CS(=O)(=O)N(CC(=O)NCCC1=CCCCC1)C1CCCCC1 | 71.0 | 68.7 | - | - | -
CC(=O)Nc1ccccc1C(=O)N1CC(C)OC(C)C1 (stereo not given) | - | - | - | - | -
Cc1c(C(=O)NCCN2CCOCC2)oc2ccc(S(=O)(=O)N3CCCCCC3)cc12 | - | - | - | - | -
CCOc1ccc(NC(=O)CN2CCN(S(=O)(=O)c3ccc(Cl)cc3)CC2)cc1 | 80.1 | - | - | - | -
O=C(CN1C(=O)C2C3C=CC(C3)C2C1=O)N1CC=C(c2ccccc2)CC1 (stereo not given) | - | - | - | - | -
CCOc1cc(S(=O)(=O)NCc2ccc(OC)cc2)c(OCC)cc1-n1cnnn1 | - | 85.4 | - | - | -
Cc1ccc(SCCC(=O)Nc2cccc(N(C)S(C)(=O)=O)c2)cc1 | 91.0 | 83.3 | - | - | -
CC(=O)C1=C(O)C(=O)N(CCC(=O)O)C1c1cccc(F)c1 (stereo not given) | - | - | - | - | -
Cn1c(/C(C#N)=C/C2CC=CCC2)nc2ccccc21 (stereo not given) | 58 | - | - | - | -
Cc1ccc(-c2nc3ccccc3[nH]2)cc1NC(=S)NC(=O)c1ccccc1Br | - | 63 | - | - | -
Cc1c(Cc2c(Cl)cccc2Cl)c(=O)ccn1C(C)c1ccccc1 (stereo not given) | 90.1 | - | - | - | -
COc1ccc(NC(=O)CC2C(=O)N(c3ccc(Cl)cc3)C(=S)N2CCc2ccncc2)cc1 (stereo not given) | 88 | 97 | - | - | -
c1ccc(-n2nnnc2SCc2cccc(CSc3nnnn3-c3ccccc3)n2)cc1 | . | . | - | . | .
Cc1cc(C(F)F)n2nc(C(=O)Nc3ccccc3Br)nc2n1 | - | - | - | - | -
CC(=O)CSc1nc2ccccc2o1 | . | . | - | . | .
SMILES | CYP2C19 inhib | CYP2C9 inh | Cav32 inh | CYP2C9 activ | CYP2C19 act
Cc1oc(C(=O)O)cc1CSc1nnc(-c2ccccc2)n1C | - | - | - | - | -
Cc1ccccc1C(=O)c1c[nH]c(C(=O)NCCCn2ccnc2)c1 | 67 | 93 | - | - | -
CN(C)c1ccc(-c2ccccc2)nn1 | 57.7 | - | - | - | -
c1ccc(-c2ccc(Oc3cc(N4CCOCC4)nc(-c4ccccc4)n3)cc2)cc1 | - | - | - | - | -
CC(C)OC(=O)CN1C(=O)C(C)(C)Oc2ccc(C(=O)NC(C)(C)C)cc21 | - | 73 | - | - | -
CC(=O)N(Cc1cc2c(C)cc(C)cc2[nH]c1=O)C1CCCCC1 | - | 62.7 | - | - | -
Cc1ccc(NC(=O)C2=C(O)c3sccc3N(C)S2(=O)=O)cc1 | - | 64 | - | - | -
O=C(Nc1cc(C(F)(F)F)ccc1N1CCOCC1)c1cccnc1Cl | - | - | - | - | -
CCc1ccc(NC(=O)CCNS(=O)(=O)c2cccc3nonc23)cc1 | - | 55 | - | - | -
